Drawing on PubChem BioAssay AID1851 (National Center for Advancing Translational Sciences (NCATS), 2009), this text covers AC50 and activity, negative = inhibition for 58 compounds.

“And” between values parts separate entries of the source, which are not always exact repeats. Equal values may be shown once. Out of some 16,000 compounds screened, about 5,800 (36%) were called active. Not shown: some 23% with an inconclusive outcome. Calls come from the whole dose curve; as a rule, active = well fitted curve in the direction sought with a large enough effect; inconclusive = small, poorly fitted or top-dose-only effect, or effect the other way; inactive = no such curve, though single readings can be large or run the other way. Some of the results follow. Some compounds were tested as several samples or in several runs, with calls that do not always agree.
% is set by controls: 0 for no effect and ±100 for the full control effect.

The target in this assay is Cytochrome P450 2C19 (Homo sapiens) (UniProt P33261). The assay is described as follows: Cytochrome panel assay with activity outcomes. The settings on record: recombinant CYP, pro-luciferin dealkylation, luminescence, p450-cyp2c19; series mostly up to 57.1 µM.
Cytochrome P450 2C19 (Homo sapiens), sequence (P33261 whole entry, looked up): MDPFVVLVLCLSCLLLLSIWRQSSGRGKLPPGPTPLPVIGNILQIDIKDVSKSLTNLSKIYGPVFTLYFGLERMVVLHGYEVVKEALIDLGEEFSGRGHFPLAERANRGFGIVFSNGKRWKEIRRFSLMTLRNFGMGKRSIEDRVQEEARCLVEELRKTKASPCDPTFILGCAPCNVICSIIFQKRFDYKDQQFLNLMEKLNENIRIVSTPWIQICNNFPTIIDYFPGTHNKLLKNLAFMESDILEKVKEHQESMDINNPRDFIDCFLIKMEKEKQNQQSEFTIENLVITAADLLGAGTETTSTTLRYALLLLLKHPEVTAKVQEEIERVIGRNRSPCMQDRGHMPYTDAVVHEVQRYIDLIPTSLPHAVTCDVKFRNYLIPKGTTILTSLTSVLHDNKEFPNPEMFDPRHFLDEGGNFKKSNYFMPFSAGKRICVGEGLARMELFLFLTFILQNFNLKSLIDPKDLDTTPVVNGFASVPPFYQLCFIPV
In the case of `CC(C)c1nc2oc3ccccc3c(=O)c2c(=O)n1-c1ccccc1`, the AC50 entry was “inactive”. With `O=c1cnc2cnc(N3CCOCC3)nc2n1C1CC1`, the AC50 result is “inactive”. Consider `COc1ccc(NC(=O)CSc2nnc(C3CC3)n2-c2ccccc2)cc1`, for which the AC50 was 20 µM (active). Regarding `CN(CCC#N)C(=O)c1ccc(CNS(=O)(=O)c2ccc(F)cc2)cc1`, the AC50 is 17.8 µM (active). In the case of `O=C(O)CCCc1ccc2ccccc2c1`, the activity, negative = inhibition was 0.826% [at 11.4 µM] (inactive). As for `N#C/C(=C/N1CCOCC1)c1ccccc1`, the AC50 is 4.47 µM (active). As for `CCn1c(COc2ccccc2)nnc1SCC(=O)Nc1cc(OC)ccc1OC`, the AC50 is 2.82 µM (active). On the same count and under the same terms, for `CCOC(=O)CSc1nc2ccccc2c(=O)n1CC1CCC(C(=O)NCc2ccco2)CC1` (stereo not drawn) the value was 7.08 µM (active); for `COCC(=O)N1CCC[C@@]2(CCN(Cc3ccccc3OC)C2)C1`, “inactive”. As to `CNc1nc(C)cc(C)c1S(=O)(=O)c1ccc(Cl)cc1`, the AC50 is 0.708 µM (active). In the case of `COc1ccc(C(=O)NN)cc1COc1ccc(Br)cc1`, the AC50 is 0.251 µM (active).

Regarding `Cc1cccc2c(SCC(=O)NCC3CCCO3)nc(-c3ccc(F)cc3)nc12` (stereo not drawn), the concentration at half-maximal activity (AC50) was 1.26 µM (active). As for `Cc1noc(C)c1-c1cc(NCc2ccccc2)ncn1`, the AC50 result was “inactive”. With `COc1c(O)cc2c(c1O)[C@@H]1O[C@@H](CO)[C@@H](O)[C@@H](O)[C@@H]1OC2=O`, the activity, negative = inhibition was 32.9% [at 25.6 µM] (inactive). As to `NC(N)=NC(=O)Cc1c(Cl)cccc1Cl`, the AC50 entry was “inactive and 251 nM (active)”. `N#Cc1ccc(CN2CCCC3(CCN(S(=O)(=O)c4ccccc4)CC3)C2)cc1`: the AC50 was 15.8 µM (active). Still for that read-out and setting: as for `CNc1oc(-c2cccs2)nc1C#N`, the entry is “inactive”; as for `FC(F)(F)c1cccc(NC(=S)Nc2cccc(Cl)c2)c1`, 1.78 µM (active); as for `Cc1ccc(C2C(=O)N(C3CCCC3)CC(=O)N2CC2COc3ccccc3O2)cc1` (stereo not drawn), 6.31 µM (active).

Take `COC(=O)c1cnn(C(=O)c2ccccc2Br)c1N`: the AC50 was 8.91 µM (active). Regarding `COc1cccc(Nc2ncc3nc(C)c(=O)n(CCc4ccccc4)c3n2)c1`, the AC50 entry was “inactive”. Regarding `COc1cccc(-c2cncnc2NCCc2c[nH]c3ccc(OC)cc23)c1`, the concentration at half-maximal activity (AC50) was 0.316 µM (active). Consider `COc1ccc(C(=O)Nc2ccc3c(c2)nc(CN2CCN(C(C)=O)CC2)n3C)cc1`, for which the AC50 result was “inactive”. `OC[C@@H](O)[C@@H](O)[C@@H](O)[C@@H](O)c1nc2ccc(Cl)cc2[nH]1`: the activity, negative = inhibition was -0.441% [at 11.4 µM] (inactive). Take `O=C(c1ccc(Cl)cc1)N1CCCC(c2ccccc2)=N1`: the AC50 is 4.47 µM (active). Turning to `COC(=O)[C@@H]1CC[C@H](C)[C@@H](c2ccc(C)cc2)N1C(=O)c1ccc(/C=N\OCC[C@@H]2C=C[C@H](OC(C)=O)[C@H](COC(C)=O)O2)cc1`, the activity, negative = inhibition was -15.5% [at 11.4 µM] (inactive). `COc1ccc(C(=O)N/N=C/c2cccc3cccnc23)cc1`: the AC50 was 28.2 µM (active). Still for that read-out and setting: as for `ClC(=Nc1cccc2ccccc12)N(c1ccccc1)c1ccccc1`, the figure is 2.51 µM (active). `Cc1noc(C)c1C(=O)N1CCC2(CCCN(Cc3ccc(C#N)cc3)C2)CC1`: the AC50 entry was “inactive”. The same measure, in the same setting: for `C[C@]1(C2CCCC2)Cc2cc(OCC(=O)O)c(Cl)c(Cl)c2C1=O` the value was “inactive”; for `Cn1cc(/C=C2/SC(=O)N(CC(=O)Nc3ccc4c(c3)OCO4)C2=O)c2ccccc21`, 0.794 µM (active); for `c1ccc2nc(C3=NCCN3)ccc2c1`, “inactive”.

For the compound `COc1ccc(NC(=O)N2CC[C@@]3(CCCN(C(=O)c4cccc(F)c4)C3)C2)cc1`, the AC50 result was “inactive”. With `O=C(c1ccc2c(c1)OCCO2)C1CCN(S(=O)(=O)c2ccccc2F)CC1`, the AC50 is 3.16 µM (active). Still for that read-out and setting: for `O=C(NNS(=O)(=O)c1ccc(Cl)cc1)c1cnn(-c2ccccc2)c1-n1cccc1` the value was 1.12 µM (active). On the same count and under the same terms, for `COc1ccc(/C(C)=N/NC(=O)c2ccc(N(C)C)cc2)cc1` the value was “inactive”; for `CCC(=O)N1CCN(C(=O)c2ccccc2)CC1`, “inactive”. Take `C[C@@H](C(=O)Nc1ccc2ccccc2c1)[C@H]1C[C@]1(C)[C@H](NS(=O)(=O)c1ccc(-c2ccccc2)cc1)c1ccccc1`: the AC50 result is “inactive”. As to `Cc1cccc(CNc2ccnc(-c3ccoc3)n2)c1`, the AC50 was 10 µM (active). Regarding `Cc1ccc(N=Nc2ccc(N)cc2C)c(S(N)(=O)=O)c1`, the activity, negative = inhibition was 1.27% [at 11.4 µM] (inactive). In the case of `COC(=O)c1ccc(CCc2cc(O)ccc2O)cc1`, the concentration at half-maximal activity (AC50) is 3.16 µM (active).

With `Cn1c(=O)c(-c2cccs2)nc2cnc(Oc3ccccc3)nc21`, the AC50 result was “inactive”. As to `O=C(CS(=O)c1cccc(C(F)(F)F)c1)Nc1ccccc1Cl` (stereo not drawn), the AC50 is 2.82 µM (active). In the case of `COC(=O)c1ccc(C(NC(=O)c2ccccc2)[C@]2(C)C[C@H]2C2CCCCC2)cc1` (stereo partly drawn), the AC50 was 2.51 µM (active). Regarding `Cc1ccccc1-c1cc(Nc2ccccc2)ncn1`, the AC50 was 3.16 µM (active). The same measure, in the same setting: as for `COC(=O)Cc1cc(=O)n2[nH]c(C)c(-c3ccccc3)c2n1`, the entry is “inactive”; as for `COCC(=O)N1CCC2(CCCN(c3ccncc3)C2)CC1`, “inactive”. Turning to `COc1ccc(-c2nc3cnc(N(C)C)nc3n(Cc3cccs3)c2=O)cc1`, the AC50 entry is “inactive”.

In the case of `COc1ccc(N2CC(C(=O)Nc3cc(C)on3)CC2=O)cc1` (stereo not drawn), the AC50 entry was “inactive”.

Regarding `CC1CCN(C(=S)c2ccc(O)cc2)CC1`, the AC50 is 3.55 µM (active). Still for that read-out and setting: as for `c1ccc2c(CSc3nnc(-c4ccncc4)o3)cccc2c1`, the figure is 0.282 µM (active). Turning to `CC(=O)Nc1nnc(S(N)(=O)=O)s1`, the activity, negative = inhibition was 2.11% [at 25.6 µM] (inactive). Regarding `Cc1cc(CNC(=O)[C@H]2C[C@@H]2[C@H](NP(=O)(c2ccccc2)c2ccccc2)c2ccccc2)nn1C`, the AC50 entry was “inactive”. In the case of `CN(Cc1ccco1)c1ncncc1-c1cccnc1`, the AC50 is 10 µM (active). As to `COC(=O)[C@H](Cc1ccccc1)NC(=O)[C@@H](C)CO`, the AC50 is 1.26 µM (active).

Take `O=C(CN(Cc1ccccc1)S(=O)(=O)c1ccc2c(c1)OCCO2)N/N=C/c1ccc(F)cc1`: the AC50 was 3.98 µM (active). `c1nc(NC2CCNCC2)c2cc(-c3ccoc3)ccc2n1`: the AC50 result is “inactive”.

Regarding `Cc1c(NC(=O)CN2CCN(c3ccccc3)CC2)c(=O)n(-c2ccccc2)n1C`, the AC50 entry is “inactive”.
